According to PubChem BioAssay:
Calls of active or inactive are those of the source. Unless noted, no rule for the calls is given here.

How the values were obtained:
[1] = system: Wnt5a (protein binding on small-molecule microarray); experiment: Wnt5a binders on small-molecule microarray, primary screen, biophysical, 635/667 nm fluorescence (AID 1142); details: 635 nm fluorescence, higher = more signal;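 also: fluorescence read at 667 nm with signal to noise per printed feature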
[2] = cell viability in Huh7 cells, primary screen, cytotoxicity control for HCV replication inhibitor project, CellTiter-Glo luminescence, basal, 48 h (AID 1143); details: Huh7 HCV replicon, higher = more signal, called active from +8 up or from −8 down;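 also: Huh7 hepatoma cells carrying a hepatitis C replication reporter with no stimulus; test concentration not given here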
[3] = P. aeruginosa biofilm formation inhibitors, primary screen, PAO1 strain, BacTiter-Glo luminescence, LB-PBS (AID 1144); details: 12 h, higher = more signal
[4] = CREB reporter modulators without forskolin, primary screen, cell-based, PC12, CRE-LacZ reporter, unstimulated (AID 1145); details: no forskolin, luminescence, 4.5 h, higher = more signal, called active from +8 up or from −8 down
[5] = CREB reporter modulators under forskolin, primary screen, cell-based, PC12, CRE-LacZ reporter, forskolin-stimulated (AID 1146); details: luminescence, 4.5 h, higher = more signal, called active from +8 up or from −8 down;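 also: PC12 cells with 6xCRE LacZ reporter stimulated by forskolin 10 µM; beta-galactosidase reporter signal reflecting CREB driven transcription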
[6] = target: Streptavidin (Streptomyces avidinii) (UniProt P22629); experiment: streptavidin binders on small-molecule microarray, primary screen, artefact control for SMM compound annotation, biophysical, 635/667 nm fluorescence (AID 1147); details: streptavidin binding, higher = more signal;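 also: signal reflects streptavidin binding to arrayed compounds as a control protein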
Chain of Streptavidin (Streptomyces avidinii) (P22629 whole entry, looked up): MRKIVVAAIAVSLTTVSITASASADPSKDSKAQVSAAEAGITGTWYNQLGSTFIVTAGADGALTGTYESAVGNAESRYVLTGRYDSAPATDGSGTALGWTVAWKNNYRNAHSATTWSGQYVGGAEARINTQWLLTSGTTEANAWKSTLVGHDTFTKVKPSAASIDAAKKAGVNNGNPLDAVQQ

[7] = small-molecule binders of probe aInhba, primary screen, biochemical, small-molecule microarray, 635/667 nm fluorescence (AID 1148); details: higher = more signal;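 also: score merges 667nm spot fluorescence with signal-to-noise for antibody binding to printed compounds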
[8] = target: Torsin-1A (Homo sapiens) (UniProt O14656); experiment: torsin A binders from cell lysate, primary screen, small-molecule microarray, wild-type, 635/667 nm (AID 1149); details: COS7 hTOR1A-WT lysate, 635 nm fluorescence, higher = more signal
Chain of Torsin-1A (Homo sapiens) (O14656 whole entry, looked up): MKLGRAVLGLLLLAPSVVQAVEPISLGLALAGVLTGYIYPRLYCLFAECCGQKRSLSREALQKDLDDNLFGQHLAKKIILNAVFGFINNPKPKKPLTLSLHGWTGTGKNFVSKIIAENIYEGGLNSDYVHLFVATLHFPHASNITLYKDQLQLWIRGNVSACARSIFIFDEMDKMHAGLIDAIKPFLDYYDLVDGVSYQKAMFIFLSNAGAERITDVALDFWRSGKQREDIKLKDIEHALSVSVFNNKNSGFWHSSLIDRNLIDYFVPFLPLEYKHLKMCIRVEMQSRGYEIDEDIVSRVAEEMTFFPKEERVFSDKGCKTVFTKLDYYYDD

[9] = target: Torsin-1A (Homo sapiens) (UniProt O14656); experiment: small-molecule binders of mutant TOR1A in lysate, primary screen, cell lysate, small-molecule microarray, COS7 lysate, 635/667 nm fluorescence (AID 1150); details: COS7 hTOR1A mutant lysate, 635 nm fluorescence, higher = more signal;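 also: score pools 667 nm emission and signal to noise measuring lysate protein binding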
[10] = system: Sonic hedgehog protein (Shh); experiment: small-molecule binders of Shh protein, primary screen, biochemical, small-molecule microarray, 635/667 nm fluorescence (AID 1151); details: small-molecule microarray binding, 635 nm fluorescence; higher = more signal;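 also: Shh protein binding to compounds spotted on small-molecule microarray slides; score combines spot fluorescence intensity with signal-to-noise across triplicate slides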
[11] = E. coli DRC41 culture turbidity changes, primary screen, E. coli filamentation inducer project, strain DRC41, OD650, 48 h (AID 1152);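 also: E. coli MC1000 strain DRC41 lacking acrAB efflux pump and sulA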; details: E. coli DRC41 (acrAB sulA), higher = more signal, called active from +8 up or from −8 down
[12] = small-molecule binders of probe aLefty1, primary screen, biochemical, small-molecule microarray, 635/667 nm fluorescence (AID 1153); details: higher = more signal;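 also: score merges spot fluorescence with signal-to-noise ratio from the scanned slide images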
[13] = PSAC antagonists in infected red cells, primary screen, cell-based, P. falciparum Indochina, OD700, 1 h (AID 1154); details: P. falciparum Indochina infected RBC osmotic lysis, higher = more signal, called active from +8 up or from −8 down
[14] = PSAC antagonists in infected red cells, primary screen, cell-based, P. falciparum Indochina, OD700, 2 h (AID 1155);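 also: lysis reports solute entry through the parasite surface anion channel PSAC; channel blockers reduce lysis of infected cells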; details: P. falciparum Indochina infected erythrocytes, osmotic lysis OD700; higher = more signal, called active from +8 up or from −8 down
[15] = osmotic lysis modulators in infected erythrocytes, primary screen, PSAC antagonist project, cell-based, P. falciparum Indochina, OD700, 3 h (AID 1156); details: higher = more signal, called active from +8 up or from −8 down
[16] = PSAC antagonists in infected red cells, primary screen, cell-based, P. falciparum Indochina, OD700, 18 h (AID 1157); details: P. falciparum Indochina infected erythrocytes, osmotic lysis OD700, 18 h; higher = more signal, called active from +8 up or from −8 down
[17] = modulators of S6 phosphorylation in cells, primary screen, cell-based, A549, cytoblot, luminescence, serum-stimulated (AID 1158); details: A549 phospho-S6 cytoblot, 5 h, higher = more signal;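 also: serum-stimulated A549 lung adenocarcinoma cells; signal is phosphorylated S6 detected by cytoblot immunostaining with HRP secondary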
[18] = target: NADPH oxidase 2 (Homo sapiens) (UniProt P04839); experiment: NOX2-dependent H2O2 signal modulators, primary screen, NOX inhibitor project, cell-based, HEK293-NOX2, PMA-stimulated, Amplex Red fluorescence (AID 1159); details: 45 min, higher = more signal, called active from +8 up or from −8 down; also: test concentration not given here
Chain of NADPH oxidase 2 (Homo sapiens) (P04839 whole entry, looked up): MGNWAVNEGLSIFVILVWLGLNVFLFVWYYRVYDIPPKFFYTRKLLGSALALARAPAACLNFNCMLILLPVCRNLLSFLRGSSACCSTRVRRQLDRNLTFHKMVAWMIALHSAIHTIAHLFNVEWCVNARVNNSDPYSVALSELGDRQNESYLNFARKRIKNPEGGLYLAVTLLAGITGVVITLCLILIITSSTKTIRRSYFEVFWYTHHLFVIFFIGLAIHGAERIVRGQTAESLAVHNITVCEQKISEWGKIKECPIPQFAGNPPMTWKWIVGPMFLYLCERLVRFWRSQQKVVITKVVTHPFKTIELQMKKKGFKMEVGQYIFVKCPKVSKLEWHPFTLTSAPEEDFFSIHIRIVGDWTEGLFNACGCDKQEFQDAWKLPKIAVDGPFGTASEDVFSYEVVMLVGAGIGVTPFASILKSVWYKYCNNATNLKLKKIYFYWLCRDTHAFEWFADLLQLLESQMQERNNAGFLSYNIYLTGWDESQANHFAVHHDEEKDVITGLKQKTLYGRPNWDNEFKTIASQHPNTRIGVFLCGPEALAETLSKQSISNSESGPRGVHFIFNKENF

[19] = target: NADPH oxidase 4 (Homo sapiens) (UniProt Q9NPH5); experiment: NOX4-dependent H2O2 signal modulators, primary screen, NOX inhibitor project, cell-based, HEK293-NOX4, tetracycline-induced, Amplex Red fluorescence (AID 1160); details: 45 min, higher = more signal, called active from +8 up or from −8 down
Chain of NADPH oxidase 4 (Homo sapiens) (Q9NPH5 whole entry, looked up): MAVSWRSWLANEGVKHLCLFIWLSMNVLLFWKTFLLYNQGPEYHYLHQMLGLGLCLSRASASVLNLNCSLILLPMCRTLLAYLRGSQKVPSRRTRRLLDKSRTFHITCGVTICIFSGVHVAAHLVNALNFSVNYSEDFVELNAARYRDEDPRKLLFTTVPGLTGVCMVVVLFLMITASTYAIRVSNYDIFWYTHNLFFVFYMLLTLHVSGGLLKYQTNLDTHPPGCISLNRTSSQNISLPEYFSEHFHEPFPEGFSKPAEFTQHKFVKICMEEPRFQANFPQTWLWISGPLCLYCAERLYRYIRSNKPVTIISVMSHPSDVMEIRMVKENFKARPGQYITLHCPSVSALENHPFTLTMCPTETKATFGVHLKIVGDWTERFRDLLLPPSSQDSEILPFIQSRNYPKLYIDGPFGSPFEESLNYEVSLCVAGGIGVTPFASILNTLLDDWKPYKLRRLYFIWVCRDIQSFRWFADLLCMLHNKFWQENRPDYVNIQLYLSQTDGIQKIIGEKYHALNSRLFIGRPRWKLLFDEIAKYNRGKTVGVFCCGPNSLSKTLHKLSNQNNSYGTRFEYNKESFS

[20] = target: NADPH oxidase 5 (Homo sapiens) (UniProt Q96PH1); experiment: NOX5-dependent H2O2 signal modulators, primary screen, NOX inhibitor project, cell-based, HEK293-NOX5, Amplex Red fluorescence (AID 1161); details: HEK293-NOX5, ionomycin, 45 min, higher = more signal
Chain of NADPH oxidase 5 (Homo sapiens) (Q96PH1 whole entry, looked up): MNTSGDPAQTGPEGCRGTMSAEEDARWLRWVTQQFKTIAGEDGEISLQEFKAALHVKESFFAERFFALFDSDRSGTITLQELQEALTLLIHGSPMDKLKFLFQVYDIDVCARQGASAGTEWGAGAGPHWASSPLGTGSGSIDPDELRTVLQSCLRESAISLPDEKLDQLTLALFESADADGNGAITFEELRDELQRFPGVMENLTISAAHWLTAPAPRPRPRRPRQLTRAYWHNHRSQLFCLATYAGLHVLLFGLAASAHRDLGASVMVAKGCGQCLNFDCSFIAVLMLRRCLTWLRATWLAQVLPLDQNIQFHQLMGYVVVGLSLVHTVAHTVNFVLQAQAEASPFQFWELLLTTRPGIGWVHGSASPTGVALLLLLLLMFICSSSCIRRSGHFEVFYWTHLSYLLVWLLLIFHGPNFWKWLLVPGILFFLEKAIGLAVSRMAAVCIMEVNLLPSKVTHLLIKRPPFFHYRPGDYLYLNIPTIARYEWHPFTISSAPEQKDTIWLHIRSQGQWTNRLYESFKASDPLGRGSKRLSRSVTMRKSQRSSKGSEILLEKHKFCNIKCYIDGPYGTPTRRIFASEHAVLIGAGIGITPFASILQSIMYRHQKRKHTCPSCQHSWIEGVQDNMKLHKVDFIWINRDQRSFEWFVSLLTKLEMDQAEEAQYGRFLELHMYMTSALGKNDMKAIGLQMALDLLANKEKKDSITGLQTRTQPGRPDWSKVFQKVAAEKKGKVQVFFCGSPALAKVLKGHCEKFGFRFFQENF

Compound | composite z-score [1] | z-score [2] | z-score [3] | z-score [4] | z-score [5] | composite z-score [6] | composite z-score [7] | composite z-score [8] | composite z-score [9] | composite z-score [10] | z-score [11] | composite z-score [12] | z-score [13] | z-score [14] | z-score [15] | z-score [16] | z-score [17] | z-score [18] | z-score [19] | z-score [20]
CCOC(=O)C1=C[C@@H](C(C)(C)C)N(S(=O)(=O)c2ccc(C)cc2)[C@H]1c1cccc2ccccc12 | -0.219 | -4.9 (inactive) | 0.873 (inactive) | 1.14 (inactive) | 0.705 (inactive) | 0.823 | 0.0421 | -0.331 | 0.406 | -0.165 | -1.11 (inactive) | 0.0927 | 0.564 (inactive) | 0.849 (inactive) | 0.31 (inactive) | 0.193 (inactive) | -0.674 | -0.527 (inactive) | 0.13 (inactive) | 0.139
Cc1ccc(S[C@]2(C(=O)NCC(F)(F)F)CC(=O)N(Cc3cc(C(F)(F)F)cc(C(F)(F)F)c3)[C@@H]2c2ccc(CO)cc2I)cc1 | -0.676 | -3.02 (inactive) | -1.29 (inactive) | -0.529 (inactive) | 0.423 (inactive) | -0.978 | -0.153 | -0.877 | -0.902 | -0.58 | 0.168 (inactive) | -0.563 | 1.71 (inactive) | -0.0111 (inactive) | 1.12 (inactive) | 0.449 (inactive) | 0.837 | 1.63 (inactive) | -2.46 (inactive) | -1.28
CCOC(=O)C[C@H]1[C@H](OC(=O)Cc2ccc3c(c2)OCO3)[C@@H](NC(=O)C2CCCCC2)c2cc(OCCCO)ccc2N1C(=O)c1ccccc1 | -0.0729 | -0.0136 (inactive) | -1.38 (inactive) | 2.82 (inactive) | -1.27 (inactive) | 0.584 | -0.0313 | -0.0429 | 0.0914 | 0.0725 | 2.81 (inactive) | -0.06 | 1.27 (inactive) | 0.569 (inactive) | -0.481 (inactive) | 0.0872 (inactive) | 0.524 | -0.233 (inactive) | 0.636 (inactive) | -0.206
C=CC[C@@]1(C(=O)NCCCOC)N=C(c2ccc(OCCCO)cc2)O[C@@H]1c1ccccc1 | 0.452 | -1.92 (inactive) | 0.305 (inactive) | 1.51 (inactive) | -0.68 (inactive) | 0.428 | 0.771 | 0.478 | 1.3 | -0.499 | 1.3 (inactive) | 0.611 | 21.7 (active) | 7.55 (inactive) | 1.32 (inactive) | 0.406 (inactive) | 1.54 | -0.393 (inactive) | 0.523 (inactive) | 0.754
CCOC(=O)C=Cc1cccc(C)c1O | -0.0909 | -4.73 (inactive) | -1.02 (inactive) | 0.472 (inactive) | -0.631 (inactive) | -0.259 | -0.0375 | 0.299 | 0.777 | 0.219 | -0.718 (inactive) | -0.0011 | 9 (active) | -0.0712 (inactive) | 0.193 (inactive) | -2.11 (inactive) | 1.52 | -5.05 (inactive) | -4.89 (inactive) | -4.98
